Results on 35 compounds are retold here after PubChem BioAssay.

Chain of E3 ubiquitin-protein ligase XIAP (Homo sapiens) (P98170 whole entry, looked up): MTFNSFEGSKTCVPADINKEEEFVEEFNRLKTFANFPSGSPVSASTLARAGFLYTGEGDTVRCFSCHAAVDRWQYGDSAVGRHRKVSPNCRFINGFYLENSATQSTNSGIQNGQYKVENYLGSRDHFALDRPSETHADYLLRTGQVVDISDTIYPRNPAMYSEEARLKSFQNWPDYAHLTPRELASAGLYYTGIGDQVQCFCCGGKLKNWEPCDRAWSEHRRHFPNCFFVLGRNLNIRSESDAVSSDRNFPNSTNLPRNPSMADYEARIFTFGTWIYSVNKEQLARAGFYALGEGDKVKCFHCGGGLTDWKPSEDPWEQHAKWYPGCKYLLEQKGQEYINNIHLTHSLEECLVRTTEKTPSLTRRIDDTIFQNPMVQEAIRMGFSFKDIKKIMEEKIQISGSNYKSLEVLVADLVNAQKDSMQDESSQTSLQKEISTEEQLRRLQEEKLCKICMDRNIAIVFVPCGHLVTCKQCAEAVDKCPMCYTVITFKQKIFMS

Tested on in one test: not listed separately
As to the kind of experiment: RPMI8226 myeloma cell viability, profiling panel, resazurin fluorescence, basal, 24 h, PK04 Diversity Set (AID 1180).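 Further: RPMI8826 multiple myeloma cell line at 5000 cells per well; test concentration not given here.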 The following applies: higher = more signal.
Regarding `[N-]=[N+]=NCc1ccccc1C[C@@]1(C(=O)N2CCCCC2)N=C(c2ccc(OCCCO)cc2)O[C@@H]1c1ccccc1CN=[N+]=[N-]`, the z-score is -0.911.
Same read-out and setting: the figure for `COC(=O)[C@@]1(Cc2ccc(OC)cc2)[C@H]2c3cc(C(=O)N4CCCC4)n(Cc4ccc(S(C)(=O)=O)cc4)c3C[C@H]2CN1C(=O)c1ccccc1` is -0.84.
On the same count and under the same terms, the figure for `CCOC(=O)C[C@H]1[C@H](OC(=O)c2ccc(C(=O)c3ccccc3)cc2)[C@@H](NC(=O)CC(C)C)c2cc(OCCCO)ccc2N1C(=O)Cc1ccc(OC)cc1` is 0.0274.
Turning to `O=C1C2C=CC(C(O)c3ccco3)N(Nc3ccccc3)C2C(=O)N1c1ccccc1` (centres undefined), the z-score turned out to be 0.628.
The same measure, in the same setting: the figure for `Cc1ccc(F)cc1S(=O)(=O)N[C@@H]1CCN(Cc2cccc3[nH]ccc23)C1` is -0.504; for `CCOC(=O)C1=C[C@@H](c2ccccc2)N(S(=O)(=O)c2ccc(C)cc2)[C@H]1c1ccccc1` it is -0.549; for `COCCOC(=O)N1C(=O)[C@@]2(c3cc(C#CCC(C(=O)OC)C(=O)OC)ccc31)[C@H](c1ccc(OCCO)cc1)N1[C@H](c3ccccc3)[C@H](c3ccccc3)OC(=O)[C@H]1[C@@H]2C(=O)Nc1nc2ccccc2s1` it is -1.15.
Still for that read-out and setting: the figure for `COC(=O)[C@@]1(Cc2ccccc2CN=[N+]=[N-])N=C(c2ccc(OCCCO)cc2)O[C@H]1c1ccccc1` is -6.08; for `COC(=O)C(CC#Cc1ccc2c(c1)[C@]1(C(=O)N2)[C@H](c2ccc(OCCO)cc2)N2[C@H](c3ccccc3)[C@H](c3ccccc3)OC(=O)[C@H]2[C@@H]1C(=O)N1CCN(c2ncccn2)CC1)C(=O)OC` it is -2.63.
Still for that read-out and setting: the figure for `CCCCCCCCCCC(O)C1C=CC2C(=O)N(C)C(=O)C2N1Nc1cc(OC)c(OC)c(OC)c1` (centres undefined) is -3.54; for `C=CCC(OC(C)=O)[C@@H]1[C@@H](N(Cc2ccc(-c3ccccc3)cc2)C(=O)c2ccc(C)cc2)c2cc(OCCCO)ccc2N1C(=O)Cc1ccc2ccccc2c1` (some centres undefined) it is 1.22; for `Cc1cccc([C@H]2C[C@H]3C(Br)=C[C@@H]2C(=O)[C@]32CO2)c1` it is -0.332.
`O=C(O)[C@H]1C[C@H]2C(=O)N[C@@H](Cc3ccccc3)C(=O)N2[C@H]1c1cccc(OCCO)c1` displayed a z-score of 0.889.
On the same count and under the same terms, the figure for `Cc1cccc([C@H]2C[C@H]3C(I)=C[C@@H]2C(=O)[C@]32CO2)c1` is 0.305; for `COc1cc(NN2C(C(O)c3ccc(I)cc3)C=CC3C(=O)N(c4ccccc4)C(=O)C32)cc(OC)c1OC` (centres undefined) it is -1.34.
Still for that read-out and setting: as for `CCN(CC)c1ccc(N2CC=CC34O[C@@H]5/C=C\CCC(C)OC(=O)C5[C@H]3C(=O)N(C(C)CO)[C@@H]4C2=O)cc1` (some centres undefined), the figure is 0.0809.
As to `C=CC[C@H](OC(=O)Nc1ccc(SC)cc1)c1ccc(OCCO)cc1`, the z-score turned out to be 0.194.
On the same count and under the same terms, the figure for `COCCOC(=O)N1C(=O)[C@@]2(c3cc(C#CCCO)ccc31)[C@H](c1ccccc1OCCO)N1[C@H](c3ccccc3)[C@H](c3ccccc3)OC(=O)[C@H]1[C@@H]2C(=O)N1CCCCCCC1` is 0.484.
The same measure, in the same setting: the figure for `CC(C)C(=C=CC[C@H](O)c1cccc(OCCO)c1)CCO` is 0.929.
`CCCCNC(=O)c1ccc(C#C[Si](C(C)C)(C(C)C)C(C)C)c(OC(C)=O)c1` returned a z-score of 0.234.
On to `C[C@@]12COC[C@]13C=C(Br)[C@H](C2)[C@@]1(CO1)C3=O`, for which the z-score was 0.219.
On the same count and under the same terms, the figure for `CC(C)[C@H]1NC(=O)[C@@]23C(=O)N[C@@H](Cc4ccccc4)C2[C@H](C)[C@@]2(C)O[C@H]2C3/C=C/CCC/C=C/CNC(=O)[C@H](Cc2ccccc2)NC1=O` (some centres undefined) is 0.0125; for `COCCCNC(=O)[C@@]1(Sc2ccc(C)cc2)CC(=O)N(C(C)C)[C@@H]1c1ccc(CO)cc1I` it is -1.97.
On the same count and under the same terms, the figure for `CN(C)CCCCNC(=O)[C@H]1C[C@H]2C(=O)N[C@@H](CCCC[N+](C)(C)C)C(=O)N2[C@H]1c1ccc(O)cc1` is 0.643.

Another test addresses E3 ubiquitin-protein ligase XIAP (Homo sapiens) (UniProt P98170). Briefly: XIAP binders, primary screen, biophysical, small-molecule microarray, fluorescence 635 nm (AID 1181).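 Further: score merges 667 nm emission and signal to noise over triplicate slides.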 The following applies: small-molecule microarray binding, higher = more signal.
`COc1cc2c(cc1O)C(c1cccs1)N(Cc1sc3ccccc3c1Cl)CC2` (centres undefined): the composite z-score worked out at 0.134.
Still for that read-out and setting: the figure for `CC(C)(C)OC(=O)CC[C@]12N=C(c3ccc(OCCCO)cc3)O[C@H]1c1ccccc1N(Cc1ccccc1)C2=O` is 0.0968; for `O=C1C2C=CC(C(O)c3ccc(I)cc3)N(Nc3ccccc3)C2C(=O)N1c1ccccc1` (centres undefined) it is 0.162; for `C=CCN1C(=O)[C@@]2(O[C@@H](CCO)[C@H]([Si](C)(C)c3ccc(OC)cc3)[C@H]2C)c2cc(N3CCOC3=O)ccc21` it is -0.0807.
The same measure, in the same setting: the figure for `CCOC(=O)C1=C[C@@H](C(C)(C)C)N(S(=O)(=O)c2ccc(C)cc2)[C@H]1c1cccc(Cl)c1` is -0.0994; for `CO[C@H]1O[C@H](CO)[C@@H](OC(=O)Nc2cccc(F)c2)[C@H](OC(=O)Nc2ccccc2-c2ccccc2)[C@H]1OC(=O)Nc1ccccc1-c1ccccc1` it is -0.0925.
Same read-out and setting: the figure for `COCC(=C=CC[C@@H](O)c1ccc(OCCO)cc1)CCO` is -0.0949; for `C=CCC(OC(C)=O)[C@@H]1[C@@H](N(Cc2ccc(-c3cccc(C(F)(F)F)c3)o2)C(=O)Cc2ccc(OC)cc2)c2cc(OCCCO)ccc2N1C(=O)Cc1ccc2ccccc2c1` (some centres undefined) it is -0.0286; for `CN1C(=O)[C@@H]2[C@@H](CC(COc3ccccc3)=C([C@H](O)CCc3ccccc3)[C@@H]2CO)C1=O` it is 0.0178.
The compound `COc1cc(NN2C(C(O)C3CCCCC3)C=CC3C(=O)N(C)C(=O)C32)cc(OC)c1OC` (centres undefined) gave a composite z-score of 0.279.
Same read-out and setting: as for `C=CCC(OC(C)=O)[C@@H]1[C@@H](N(Cc2cccc3ccccc23)C(=O)c2ccc(-c3ccccc3)cc2)c2cc(OCCCO)ccc2N1C(=O)c1ccc(-c2ccccc2)cc1` (some centres undefined), the figure is -0.114; as for `[N-]=[N+]=NCc1ccccc1C[C@@]1(C(=O)N2CCCCC2)N=C(c2ccc(OCCCO)cc2)O[C@@H]1c1ccccc1CN=[N+]=[N-]`, -0.117; as for `COC(=O)[C@@]1(Cc2ccc(OC)cc2)[C@H]2c3cc(C(=O)N4CCCC4)n(Cc4ccc(S(C)(=O)=O)cc4)c3C[C@H]2CN1C(=O)c1ccccc1`, 0.721.
Same read-out and setting: as for `CCOC(=O)C[C@H]1[C@H](OC(=O)c2ccc(C(=O)c3ccccc3)cc2)[C@@H](NC(=O)CC(C)C)c2cc(OCCCO)ccc2N1C(=O)Cc1ccc(OC)cc1`, the figure is -0.289; as for `O=C1C2C=CC(C(O)c3ccco3)N(Nc3ccccc3)C2C(=O)N1c1ccccc1` (centres undefined), -0.0264.
Same read-out and setting: as for `Cc1ccc(F)cc1S(=O)(=O)N[C@@H]1CCN(Cc2cccc3[nH]ccc23)C1`, the figure is -0.02; as for `CCOC(=O)C1=C[C@@H](c2ccccc2)N(S(=O)(=O)c2ccc(C)cc2)[C@H]1c1ccccc1`, 0.125; as for `COCCOC(=O)N1C(=O)[C@@]2(c3cc(C#CCC(C(=O)OC)C(=O)OC)ccc31)[C@H](c1ccc(OCCO)cc1)N1[C@H](c3ccccc3)[C@H](c3ccccc3)OC(=O)[C@H]1[C@@H]2C(=O)Nc1nc2ccccc2s1`, 0.0506.
`COC(=O)[C@@]1(Cc2ccccc2CN=[N+]=[N-])N=C(c2ccc(OCCCO)cc2)O[C@H]1c1ccccc1` registered a composite z-score of 0.162.
On to `COC(=O)C(CC#Cc1ccc2c(c1)[C@]1(C(=O)N2)[C@H](c2ccc(OCCO)cc2)N2[C@H](c3ccccc3)[C@H](c3ccccc3)OC(=O)[C@H]2[C@@H]1C(=O)N1CCN(c2ncccn2)CC1)C(=O)OC`, for which the composite z-score was determined as 0.0651.
The same measure, in the same setting: as for `CCCCCCCCCCC(O)C1C=CC2C(=O)N(C)C(=O)C2N1Nc1cc(OC)c(OC)c(OC)c1` (centres undefined), the figure is -0.182; as for `C=CCC(OC(C)=O)[C@@H]1[C@@H](N(Cc2ccc(-c3ccccc3)cc2)C(=O)c2ccc(C)cc2)c2cc(OCCCO)ccc2N1C(=O)Cc1ccc2ccccc2c1` (some centres undefined), -0.02.
On the same count and under the same terms, as for `Cc1cccc([C@H]2C[C@H]3C(Br)=C[C@@H]2C(=O)[C@]32CO2)c1`, the figure is 0.172.
The same measure, in the same setting: as for `O=C(O)[C@H]1C[C@H]2C(=O)N[C@@H](Cc3ccccc3)C(=O)N2[C@H]1c1cccc(OCCO)c1`, the figure is -0.0323; as for `Cc1cccc([C@H]2C[C@H]3C(I)=C[C@@H]2C(=O)[C@]32CO2)c1`, 0.49; as for `COc1cc(NN2C(C(O)c3ccc(I)cc3)C=CC3C(=O)N(c4ccccc4)C(=O)C32)cc(OC)c1OC` (centres undefined), 0.162.
`CCN(CC)c1ccc(N2CC=CC34O[C@@H]5/C=C\CCC(C)OC(=O)C5[C@H]3C(=O)N(C(C)CO)[C@@H]4C2=O)cc1` (some centres undefined): the composite z-score was found to be 0.0727.
Still for that read-out and setting: as for `C=CC[C@H](OC(=O)Nc1ccc(SC)cc1)c1ccc(OCCO)cc1`, the figure is 0.0264; as for `COCCOC(=O)N1C(=O)[C@@]2(c3cc(C#CCCO)ccc31)[C@H](c1ccccc1OCCO)N1[C@H](c3ccccc3)[C@H](c3ccccc3)OC(=O)[C@H]1[C@@H]2C(=O)N1CCCCCCC1`, 0.236.
On the same count and under the same terms, as for `CC(C)C(=C=CC[C@H](O)c1cccc(OCCO)c1)CCO`, the figure is -0.031; as for `CCCCNC(=O)c1ccc(C#C[Si](C(C)C)(C(C)C)C(C)C)c(OC(C)=O)c1`, -0.165; as for `C[C@@]12COC[C@]13C=C(Br)[C@H](C2)[C@@]1(CO1)C3=O`, -0.154.
Still for that read-out and setting: the figure for `CC(C)[C@H]1NC(=O)[C@@]23C(=O)N[C@@H](Cc4ccccc4)C2[C@H](C)[C@@]2(C)O[C@H]2C3/C=C/CCC/C=C/CNC(=O)[C@H](Cc2ccccc2)NC1=O` (some centres undefined) is -0.039.
Compound `COCCCNC(=O)[C@@]1(Sc2ccc(C)cc2)CC(=O)N(C(C)C)[C@@H]1c1ccc(CO)cc1I` showed a composite z-score of -0.37.
Same read-out and setting: as for `CN(C)CCCCNC(=O)[C@H]1C[C@H]2C(=O)N[C@@H](CCCC[N+](C)(C)C)C(=O)N2[C@H]1c1ccc(O)cc1`, the figure is -0.0599.
